Rows were chosen to be rich in hits. Some 9.3% of all compounds tested hit in one or more screens of this group.
ELG1 genotox – genotoxicity induction in ELG1-luciferase HEK293T cells; HEK293T ELG1-luciferase reporter, luminescence, 16 h; Potency, µM (series often up to 46 µM), without a hit: at the highest dose activity change, positive = activation, hits mostly activators; 1.3% of 330,000 active; AID 504466; note: % of control where 0% means no effect; nearly all actives have a fitted effect of over 60% in size
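Screening used a luciferase reporter fused to human ELG1 in HEK293T cells. Luminescence was read on a CCD plate imager after 16 hr exposure and 30 min ONE-Glo incubation.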
FLuc modulator – inhibits or activates purified firefly luciferase, miR-21 counter-screen | purified FLuc, Km substrates, luminescence inhibition | Potency, µM (highest dose often 57.5 µM), without a hit: at the top dose activity change, negative = inhibition, most hits filed as inhibitors | 6.9% of 360,000 active | AID 588342;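 note: plate controls were vehicle for no effect and reference inhibitor for full effect; nearly all actives have a fitted effect of over 55% in size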
Target sequence (P08659 whole entry, looked up): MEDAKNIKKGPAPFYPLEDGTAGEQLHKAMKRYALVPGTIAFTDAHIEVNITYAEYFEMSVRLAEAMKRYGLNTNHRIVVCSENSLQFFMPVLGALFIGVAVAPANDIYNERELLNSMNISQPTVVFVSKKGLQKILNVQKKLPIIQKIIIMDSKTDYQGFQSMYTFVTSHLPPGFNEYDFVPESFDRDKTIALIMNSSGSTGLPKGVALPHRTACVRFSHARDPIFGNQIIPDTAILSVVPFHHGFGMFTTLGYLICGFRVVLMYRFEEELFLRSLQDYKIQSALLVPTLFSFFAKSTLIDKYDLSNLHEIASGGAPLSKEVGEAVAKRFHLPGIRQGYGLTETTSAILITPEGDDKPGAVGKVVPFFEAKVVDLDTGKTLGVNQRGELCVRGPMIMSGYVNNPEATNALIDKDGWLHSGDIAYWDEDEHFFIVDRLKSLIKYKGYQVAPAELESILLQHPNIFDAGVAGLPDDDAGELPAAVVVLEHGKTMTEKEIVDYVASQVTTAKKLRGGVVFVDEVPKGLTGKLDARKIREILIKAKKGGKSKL
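Purified P. pyralis luciferase (10nM final) with 10uM D-luciferin and 10uM ATP (Km levels) in 50mM Tris acetate pH 7.5, 10mM Mg acetate, 0.01% Tween-20, 0.05% BSA; qHTS 6-point titration, ~60 µM downward; luminescence read.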
ELG1 repair inh – ELG1-dependent DNA repair inhibition; Potency, µM (top dose mostly 46.1 µM), for the others: at the highest dose activity change, negative = inhibition, most hits filed as inhibitors; HEK293T ELG1-luciferase reporter, luminescence, 16 h; DNA damage induced by 5-fluorouridine; AID 504467; 2.3% of 330,000 active; note: % is set by controls: 0 for no effect and ±100 for the full control effect; nearly all actives have a fitted effect of over 55% in size
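5-Fluorouridine DNA damage + compound/DMSO, 2,000 cells/well, 16 h, 37 °C/5% CO2. ONE-Glo, 30 min RT, luminescence. Readout = decrease in reporter signal.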
Rab9 promoter act – Rab9 promoter activation. Potency, µM (titrated, usually from 9.22 µM), without a hit: at the top dose activation, negative = inhibition, most hits filed as activators. 2.8% of 320,000 active. AID 485297. Huh7 Rab9 promoter-luciferase reporter, luminescence, 24 h; note: % of control where 0% means no effect; nearly all actives have a fitted effect of over 60% in size
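Stable Rab9-luc Huh7, 1500 cells/well, 2 h settle; cmpd in DMSO, 24 h, 37 °C/5% CO2; luciferase reagent 10 min RT; luminescence.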
NPC1 prom act – activates the NPC1 promoter. Huh7 NPC1 promoter luciferase reporter, 24 h. AID 485313. 2.4% of 320,000 active. Potency, µM (doses to about 9.22 µM), inactives show at the highest dose activation, most hits filed as activators; note: % of control where 0% means no effect; nearly all actives have a fitted effect of over 60% in size
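Stable NPC1-promoter luciferase Huh7 line; cpd (DMSO) 24 h, 37 °C, 5% CO2; Amplite luciferase reagent 10 min RT; luminescence readout. qHTS format.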
SMN2 splice up – SMN2 splice variant enhancement. HEK293 SMN2-luciferase splicing reporter, luminescence, 30-36 h. Potency, µM (highest dose often 46.1 µM), for the others: top-dose activity change, positive = activation, usual class: activators. 2.8% of 210,000 active. AID 1458; note: % of control where 0% means no effect; nearly all actives have a fitted effect of over 55% in size
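qHTS luciferase splicing reporter: luminescence rises when SMN2 exon 7 is included in transfected HEK293 cells. Compound exposure lasted 30-36 h at 37C, with 4.5 mM final sodium butyrate as control, followed by a ONE-Glo read.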
* hit, by the source's call; ? = inconclusive; . = no result given; [ ] = another dose, or the depositor's remark. Calls come from the whole dose curve; as a rule, active = well fitted curve in the direction sought with a large enough effect; inconclusive = small, poorly fitted or top-dose-only effect, or another doubt; inactive = no such curve, though single readings can be large; an effect the other way counts as inactive or inconclusive. Potency is the fitted concentration of half-maximal effect.

SMILES | ELG1 genotox | FLuc modulator | ELG1 repair inh | Rab9 promoter act | NPC1 prom act | SMN2 splice up
NS(=O)(=O)c1ccc(CCNC(=O)CCCC2=NS(=O)(=O)c3ccccc3N2)cc1 | 0% | 7% | 3% | 0% | 2% | 0%
C/C(=N\NC(=O)c1ccccc1O)C1C(=O)c2ccccc2C1=O | 8.2µM* | 13µM* | ? | 28% | ? | 10µM*
CCOC(=O)N1CCN(C(=O)CN(c2cccc(Cl)c2C)S(=O)(=O)c2ccc(C)cc2)CC1 | . | -10% | . | . | . | -22%
O=c1[nH]c(-c2ccc(O)cc2)nc2scc(-c3cccs3)c12 | ? | 11µM* | ? | 2µM* | 2.8µM* | .
O=C(O)c1ccccc1-c1ccc(/C=c2\sc3nc4cc(Br)cnc4n3c2=O)o1 | 2% | -16% | 13% | -2% | 0% | 3%
Cc1cc(C(=O)Cn2cc([N+](=O)[O-])ccc2=O)c(C)n1CC1CCCO1 (stereo not given) | 3% | -9% | ? | 12% | -3% | .
C/C(CC(=O)Nc1ccccn1)=N\NC(=O)c1ccc(C)cc1 | 3% | -14% | 23% | -4% | 1% | -7%
Cc1cc(C(=O)NNS(=O)(=O)c2cc(C(=O)O)ccc2Cl)c(C)n1-c1ccccc1 | 0% | 24µM* | ? | -7% | -2% | .
COc1ccc(-c2nc(CSCC(=O)N3CCN(c4ccccc4)CC3)c(C)o2)cc1 | . | -18% | . | . | . | -9%
CC(=O)Nc1ccc(Nc2cc(C)nc3c(-c4ccc(Cl)cc4)cnn23)cc1 | 6% | -17% | ? | 2.5µM* | 2.2µM* | ?
CCOc1ccc(Nc2nc(N)c3ccccc3n2)cc1 | 0.58µM* | 0.43µM* | ? | 0.71µM* | 0.89µM* | .
CCC(=O)Nc1cccc(NC(=O)COc2ccc(OC)cc2)c1 | ? | 15µM* | ? | -1% | -2% | 15%
CCC1CCc2sc(C(=O)NC3CCN(Cc4ccccc4)CC3)cc2C1 (stereo not given) | ? | -9% | -15% | -7% | -8% | .
COc1ccc(NC(=O)CN2C(=O)NC(C)(c3ccccc3)C2=O)cc1Cl (stereo not given) | 2% | 21µM* | 4% | -3% | -1% | .
COc1ccccc1C(=O)N/N=C/c1c[nH]c2ccccc12 | 5% | 17µM* | 3% | 13% | 19% | .
Cc1cc(N2CC(C(=O)Nc3nccs3)CC2=O)ccc1C(C)C (stereo not given) | -4% | 11µM* | 0% | 13% | 1% | .
C=CCn1c(=O)[nH]c2cc(C(=O)N3CCN(c4ccc(C(C)=O)cc4)CC3)ccc2c1=O | -4% | 0% | 18µM* | -10% | 1% | -34%
C=C1SC(Nc2c(C)cc(C)cc2C)=NC12CCCCC2 | -8% | -4% | 23µM* | -3% | -4% | .
COc1ccc(NC(=O)c2cccc(S(=O)(=O)N3CCc4ccccc43)c2)cn1 | -9% | -8% | 8.2µM* | -25% | -13% | -41%
COc1ccc(C(=O)Nc2ccc(NS(=O)(=O)c3ccccc3)cc2)cc1OC | 3% | -5% | 18µM* | 0% | 0% | .
NS(=O)(=O)c1ccc2nc(NC(=O)Nc3ccccc3F)sc2c1 | 3.3µM* | 1.3µM* | ? | 0.4µM* | 0.5µM* | .
COc1ccc(C2CC(C)(c3ccc(OC)cc3OC)Nc3ccccc3N2)c(OC)c1 (stereo not given) | 8.2µM* | 7.6µM* | ? | 1.1µM* | 2.8µM* | .
CCc1ccc(CNC(=O)C2CCN(c3nn4cc(-c5ccc(OC)cc5)nc4s3)CC2)cc1 | . | -1% | . | . | . | .
CC(C)C(=O)N1CCN(c2ccccc2NC(=O)COc2ccc(C3CCCCC3)cc2)CC1 | -13% | 2% | 21µM* | 0% | -3% | .
COC(=O)Oc1ccc(/C=C/C(=O)OC(C)C)cc1OC(=O)OC | 14% | ? | ? | -8% | -9% | ?
SMILES | ELG1 genotox | FLuc modulator | ELG1 repair inh | Rab9 promoter act | NPC1 prom act | SMN2 splice up
CC(=O)c1cnc2cc(-c3ccccc3)nn2c1C | 2.2µM* | 2.4µM* | ? | 1.4µM* | 2.5µM* | 16µM*
C=CC[C@@H](CC(=O)N(CCO)Cc1ccccc1)C(=O)N[C@H](COC(=O)[C@@H](CC=C)Cc1ccc(F)cc1)Cc1c[nH]c2ccccc12 | -13% | . | 21µM* | . | . | .
Cc1c(O)ccc(-c2[nH]ncc2-c2nc3ccccc3s2)c1O | -8% | 3% | ? | 2% | -2% | 4%
Cc1ccc(C(C)C)c(OCCNCc2ccccc2)c1 | -6% | 1% | -18% | -3% | -6% | .
CC(C)(C)OC(=O)[C@H](Cc1ccccc1)NC(=O)c1nc[nH]c1C(=O)NC1CCNCC1 | 2% | -1% | 4% | 1% | -2% | .
COc1ccc(/C=C2/SC(=O)NC2=O)cc1 | ? | 4.3µM* | ? | 3.2µM* | ? | .
COc1ccc(-c2cn(-c3ccc(Br)cc3)c3[n+]2CCS3)cc1 | -8% | 1% | -18% | -9% | -5% | -32%
COc1ccc(CCNC(=O)c2oc3ccc(OC)cc3c2C)cc1 | -1% | ? | 4% | 18% | 3% | .
O=C(OCC(=O)N1CCCC1)c1ccccc1O | ? | 15µM* | ? | ? | 2.8µM* | .
Cc1ccc(OCc2cc(C(=O)NCCn3cccn3)no2)cc1C | 5% | ? | ? | 13% | 12% | .
Cc1ccccc1N=C1NC(=O)CS1 | 1% | 0% | 2% | 3% | -3% | -11%
O=S(=O)(c1cccc2nsnc12)N1CCc2ccccc21 | ? | 21µM* | ? | 3.5µM* | ? | ?
COc1ccc2c(C)nc(Nc3nc(-c4ccccc4)cc(=O)[nH]3)nc2c1 | 7% | -18% | 4.1µM* | -46% | -34% | .
CC/C=C\C/C=C\C/C=C\C/C=C\C/C=C\C/C=C\CCC(=O)O[C@H](COCCCCCCCCCCCCCCCC)COP(=O)([O-])OCC[N+](C)(C)C | . | . | . | . | . | 0%
Cc1cccc(CNC(=O)c2ccc(Cn3c(SCc4ccccc4)nc4cccnc43)cc2)c1 | . | 9.5µM* | . | . | . | .
CN1CCSc2ccc(C(=O)Nc3cccc(F)c3)cc21 | 2.1µM* | 1.7µM* | ? | 1µM* | 1.4µM* | .
COc1ccc(C2C(C(=O)N3CCN(c4ccccc4)CC3)c3ccccc3C(=O)N2C)cc1OC (stereo not given) | 0% | 2% | 8% | -1% | 1% | 6%
COc1ccc(/C=N/NC(=O)c2cc(-c3ccccc3OC)nc3ccccc23)cc1COC(C)=O | -2% | 0% | ? | -3% | 0% | -2%
CCNC(=O)/C=C/c1ccccc1[N+](=O)[O-] | -4% | 0% | 6% | -2% | -2% | 9%
Oc1ccccc1-c1nc2c3ccccc3c3ccccc3c2[nH]1 | -5% | ? | 0% | ? | ? | .
Cc1ccc(-c2csc3nc(=O)c(C)nn23)cc1 | 1% | 0% | ? | -1% | 2% | 0%

Screening results from PubChem.
